From PubChem
RXFP1 antagonist: RXFP1 (human) relaxin receptor antagonism. Q9HBX9. HEK293-RXFP1, relaxin-stimulated cAMP HTRF, 30 min; active compounds read low. activity change, negative = inhibition, % at 57.5 µM. actives 0.59% (n = 350,000). AID 1259400;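 active = activity change of -60% or lower, but not beyond a set lower limit; inconclusive = change between -60% and -40%, or beyond the set limit; inactive = change above -40%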
KCNH2 WT inh: KCNH2 (human, wildtype) channel inhibition; Q12809; U2OS, BacMam KCNH2, thallium flux FluxOr; active compounds read low; activity change, % at 1.84 µM; actives 0.37% (n = 340,000); AID 720551;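 active = maximum activity change below -70%; inconclusive = maximum activity change between -70% and -50%; inactive = maximum activity change above -50%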
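U2OS cells were transduced with wild-type KCNH2 virus (2.03 x 10^8 / mL) for 4 h at room temperature, then cultured overnight at 37 C. Thallium flux was read with FluxOr dye. Rate constants were normalized to DMSO controls.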
KCNH2 3.1 block: inhibitors of human KCNH2 3.1 potassium channel isoform; actives 0.95% (n = 340,000); activity change, % (tested at about 1.8 µM); U2OS KCNH2 3.1, thallium flux FluxOr; active compounds read low;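 active = maximum activity change below -70%; inconclusive = maximum activity change from -70% to -50%; inactive = maximum activity change above -50%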;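 note: thallium influx rate constant from kinetic fluorescence after stimulation buffer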
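Channel expression came from 3.1 mutant virus (1.77 x 10^8 /mL) applied to suspended U2OS cells for 4 h. Flux was tracked with FluxOr dye plus Red40 quencher, and kinetic rate constants normalized to controls.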
Akt phos inh: blocks phosphorylation of Akt; Neuro2A IGF-stimulated pAkt S473 HTRF, 20 min; active compounds read low; activity change, % for hits at 50 µM; actives 0.32% (n = 360,000); AID 651550; in the data active = activity change below about -80%; inconclusive = mostly about -51% to -80%
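Neuro2A cells (4,500/well, DMEM with 0.5% FBS) were treated with compound at a single 50 µM final concentration, stimulated with 6 nM IGF for 20 min at 37 °C, and lysed. Phospho-Akt Ser473 was read by HTRF as 665/615 ratio ×10^4.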
RXFP1 agonist: RXFP1 (human) receptor agonism; Q9HBX9; HEK293T-RXFP1 cAMP TR-FRET, 30 min; response scale: percent of porcine relaxin response, buffer zero; Potency, µM (doses to about 57.5 µM), for inactives: top-dose activation, usual class: activators; actives 0.3% (n = 370,000); AID 2676; active = well fitted activation curve with a large enough effect; inconclusive = small, poorly fitted or top-dose-only effect; note: potency is the fitted concentration of half-maximal effect; nearly all actives have a fitted effect of over 60% in size
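HEK293T cells stably expressing RXFP1 were pretreated with the PDE4 inhibitor Ro 20174, exposed to compounds for 30 min at 37C, lysed, and cAMP was read by TR-FRET. Data normalized to buffer (basal) and 29 nM porcine relaxin (100%).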
Starred values were filed as active, the others as inactive; i = inactive; ? = inconclusive; . = no result shown; ! = a repeat was not active. Rows were chosen to be rich in hits. Some 1.7% of all compounds tested hit in one or more screens of this group. % is set by controls: 0 for no effect and ±100 for the full control effect.

SMILES	RXFP1 antagonist	KCNH2 WT inh	KCNH2 3.1 block	Akt phos inh	RXFP1 agonist
OCC1(CCOc2ccccc2)CCN(Cc2ccncc2)CC1	-4.5	29.8	-1.1	i	1.6%
CCCOc1ccc(CCc2n[nH]c(=S)n2-c2ccccc2)cc1	-20.5	-3.5	-73.7*	i	-0.9%
CCN(CC(=O)NCc1ccc2c(c1)OCO2)S(=O)(=O)c1ccc(F)cc1	-8.4	-1.4	-10.6	i	-3.4%
Cc1ccc2c(C(=O)CN3CCCCC3)c(C)[nH]c2c1	1.6	4.5	10.6	i	-1.6%
O=C(CCC1N=C2c3ccccc3N=C(SCC(=O)NCC3CCCO3)N2C1=O)NCc1ccc(F)cc1 (stereo not drawn)	-69.0*	1.8	-8.5	.	28.8%
Nc1nc(CN2CCCCCC2)nc(Nc2ccccc2)n1	2.0	3.2	-32.1	i	-1.3%
c1ccc2[nH]c(-c3ccnc4ccccc34)nc2c1	10.4	16.5	0.4	i	0.6%
c1ccc(-c2nc(-c3nccc4ccccc34)oc2-c2ccccc2)cc1	2.2	-1.0	-10.2	i	6.0%
COc1ccc(C(=O)NC(=S)Nc2ccc3oc(=O)ccc3c2)cc1OC	.	-3.0	-98.7*	i	4.5%
O=C(O)c1ccc2c(c1)C(=O)/C(=C\c1ccco1)C2=O	6.7	2.2	10.0	i	-1.2%
O=S(=O)(c1ccc(=S)[nH]c1)N1CCN(Cc2ccccc2)CC1	-66.3*	-5.8	17.2	i	.
CCOc1ncccc1C(=O)OCC(=O)Nc1cc(S(=O)(=O)N2CCCCC2)ccc1Cl	3.0	4.7	13.2	i	.
Cc1cc(C)n(-c2cc(N3CCN(S(=O)(=O)c4ccc(Br)cc4)CC3)ccc2[N+](=O)[O-])n1	.	-1.8	-81.4*	i	0.2%
Cc1nn(CC(=O)N2CCc3ccccc32)c(C)c1S(=O)(=O)NC(C)(C)C	-2.1	-282.9*	-21.4	i	.
CC(NC(=O)CCc1ccccc1)c1ccc2c(c1)OCO2 (stereo not drawn)	5.6	-142.4*	-1.8	i	-0.1%
O=C(C1=C(c2ccccc2)C(=O)c2ccccc2C1=O)c1ccccc1	13.5	-4.0	0.5	i	-0.7%
CCOC(=O)c1cccnc1	8.8	.	.	.	.
Cc1oc(-c2ccc(Cl)cc2)cc1-c1nn2c(-c3ccco3)nnc2s1	.	.	.	.	-1.7%
Cc1ccc(OC(=O)C2c3ccccc3Oc3ccccc32)cc1C	-7.5	-131.2*	-19.6	i	6.0%
COc1ccccc1C(=O)NCC(=O)N1CCN(C/C=C/c2ccccc2)CC1	-4.4	-13.9	-18.5	i	.
CC(OC(=O)C1CC1)C(=O)Nc1cccc(S(=O)(=O)N2CCOCC2)c1 (stereo not drawn)	0.1	12.3	-133.7*	i	.
CCc1cc2c(=O)n(Cc3ccco3)c(SCC(=O)N(C)C3CCS(=O)(=O)C3)nc2s1 (stereo not drawn)	-23.9	-89.5*	-110.6*	i	-2.0%
COc1ccc(S(=O)(=O)N2CCN(Cc3ccccc3[N+](=O)[O-])CC2)cc1	-23.4	8.8	-28.9	i	.
COc1ccc2[nH]c(C(=O)O)c(NS(=O)(=O)c3ccc(Cl)s3)c2c1	-6.9	-27.8	-2.2	-88.0%*	1.6%
COCCN1Cc2cccc(C(=O)Nc3cccc(-c4nc5ccccc5[nH]4)c3)c2C1=O	-9.3	25.6	-72.9*	i	0.6%
SMILES	RXFP1 antagonist	KCNH2 WT inh	KCNH2 3.1 block	Akt phos inh	RXFP1 agonist
CC1=CCC(C(=O)O)C(C(=O)Nc2nc3ccc(S(C)(=O)=O)cc3s2)C1 (stereo not drawn)	-0.8	-8.4	14.6	-120.3%*	-0.9%
OC(COC(c1ccc(F)cc1)c1ccc(F)cc1)CN1CCCC1 (stereo not drawn)	9.4	-22.0	-83.1*	i	-7.4%
CCOC(=O)C1=C(O)/C(=C/c2cccc(OC)c2O)N=C1C	-63.5*	3.1	1.2	i	-0.9%
O=C(c1ccc[nH]1)N1O[C@@H]2C=C[C@H]1C2	.	-10.4	.	i	.
CN(C)C(=O)c1ccc(SC(=S)NCc2ccccc2)cc1	.	.	.	i	.
CCCCCC(=O)N/N=C(\C)c1ccc(N2CCCCC2)cc1	-20.1	-3.4	3.4	i	-1.3%
CCOC(=O)/C(C#N)=C/Nc1ccccc1OC	4.6	-4.2	13.9	-98.5%*	1.7%
O=c1c2sccc2nc(SCc2cc(=O)n3cc(Br)ccc3n2)n1Cc1ccccn1	11.8	-22.0	2.3	i	25.1µM*
O=C(CCn1c(=S)[nH]c2ccccc2c1=O)NCCc1ccccc1	-31.9	-1.7	4.2	i	11.9%
O=C(Nc1ccc(Cl)cc1)Nc1ccc(Cl)c(C(F)(F)F)c1	-92.5*	.	.	.	.
Cc1c(C(=O)OCC(=O)N2CCN(c3ccccc3)CC2)oc2ccccc12	-22.4	-1.1	-11.2	i	.
COC(=O)c1ccc(COc2ncnc3ccccc23)o1	8.5	-0.7	-12.7	i	15.8µM*
CSc1n[nH]c(=O)n1C1CCCCC1	-1.5	-4.0	1.9	i	-0.3%
CCOC(=O)c1ccc(NC(=O)c2nc(S(=O)(=O)Cc3ccccc3)ncc2Cl)cc1	-61.8*!	-2.1	-6.8	i	1.2%
S=C(N/N=C/c1cccs1)NC1CC2CCC1C2 (stereo not drawn)	-67.1*	-2.9	-16.2	i	0.4%
CCOC(=O)CSc1nc2sc(C)c(C)c2c(=O)n1C	-4.8	-14.2	3.5	i	1.0%
O=C(CNC(=O)c1ccccc1)Sc1ccccc1	-7.6	-2.4	-3.3	i	.
Cc1ccc(C)c(NC(=O)C(OC(=O)c2ccc(NC(=O)CC#N)cc2)c2ccccc2)c1 (stereo not drawn)	-28.6	-0.3	-70.8*	i	2.3%
CC(NC(=O)CCc1nnc(-c2ccc(-c3ccccc3)cc2)o1)c1nccs1 (stereo not drawn)	-6.8	15.9	-1.3	i	-0.2%
Cc1ccc2c(c1)N(C(=O)CCC(=O)NCCN1CCOCC1)CCO2	-0.3	-3.3	23.0	i	0.8%
O=C(O)C1CSC2(c3ccc4c(c3)OCCO4)CCC(=O)N12 (stereo not drawn)	4.0	-0.6	-9.9	-114.8%*	1.3%
COc1ccc(CNC(=O)C2(CC3CC(c4ccccc4)=NO3)CCN(C(=O)CCCCCBr)CC2)cc1 (stereo not drawn)	.	-112.5*	-133.0*	i	.
COc1ccc(CNC(N)=O)cc1	-2.4	3.3	7.8	i	.
Cc1cccc(NC(=O)COC(=O)c2cccc(S(=O)(=O)N3CCCCCC3)c2)c1	-2.8	4.3	6.7	i	1.6%
CN(CC1CCN(CCc2cccc(C(F)(F)F)c2)CC1)C(=O)c1ccc(F)cc1	12.1	?	-78.9*	i	1.9%
